Screens deposited in PubChem BioAssay by several laboratories.
BAP1 inh = human BAP1 deubiquitinase inhibition. Q92560. AID 436. calls only at 20 µM. hit rate 0.48% among 72,000. recombinant BAP1, Ub-AMC hydrolysis fluorescence kinetic; hits give low values;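 active = activity remaining at or below 50% of control, provided the compound also passes the data quality filters; inactive = the rest, including low values that fail the filters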
M1 antag = M1 muscarinic receptor (rat) antagonism | P08482 | CHO-M1 cells, Fluo-4 calcium, ACh EC80 antagonist mode; hits give low values | B-score at 10 µM | hit rate 3.4% among 64,000;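 active = calcium fluorescence response, raw or row-and-column corrected B-score, differing from the plate sample mean either way at a set confidence level, mostly lower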
M1 agonist = activates the M1 muscarinic receptor. CHO-M1 cells, Fluo-4 calcium fluorescence, agonist mode; hits give high values. B-score at 10 µM. hit rate 3% among 64,000. AID 626;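 active = fluorescence rise, raw or as B-score row- and column-corrected plate score, outside the 99.7% band of its plate's samples, either direction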
Fluor 339 460 = intrinsic fluorescence of library compounds, ex339/em460 – biochemical, MLSMR library, data from DPM-DC assay, artefact control, profiling panel. compound autofluorescence, ex339/em460 nm, NADH buffer; hits give high values; 1 = no-compound wells, NADH background. fluorescence fold increase at 10 µM. hit rate 5.5% among 65,000;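 active = at 10 µM, mean starting fluorescence two-fold or more over control wells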;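 also: signal is the first read of a kinetic run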
A340 absorber = absorbance at 340 nm; AID 708; compound absorbance at 340 nm, fold over control; fold change at 10 µM; 65,000 tested, under 10 active;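 active = at 10 µM dose, initial 340 nm absorbance at least 2 fold that of control wells; inactive = change under 2 fold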;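 also: initial absorbance extrapolated from kinetic A340 decline of NADH oxidation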
WNV NS2B-NS3 inh = WNV NS2B-NS3 proteinase inhibition; hit rate 0.18% among 65,000; WNV NS2B-NS3 protease, fluorogenic substrate Ex360/Em465; hits give low values; AID 577; z-score (concentration not given with the values); P06935; in the data active = z-score below about -3
Target sequence (P06935 1371-1501 limits assumed): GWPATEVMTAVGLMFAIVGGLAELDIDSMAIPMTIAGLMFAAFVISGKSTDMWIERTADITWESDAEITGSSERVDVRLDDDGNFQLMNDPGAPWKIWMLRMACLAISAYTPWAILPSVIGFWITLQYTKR
Target sequence (P06935 1502-1679 limits assumed): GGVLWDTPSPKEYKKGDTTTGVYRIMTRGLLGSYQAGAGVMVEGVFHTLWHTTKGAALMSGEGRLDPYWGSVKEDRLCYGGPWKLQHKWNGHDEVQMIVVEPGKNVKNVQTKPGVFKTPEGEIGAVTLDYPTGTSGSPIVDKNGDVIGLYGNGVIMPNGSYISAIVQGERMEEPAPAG
M1 antag confirm = M1 muscarinic receptor (rat) antagonism, confirmed | shares compounds with M1 antag | CHO-M1 cells, Fluo-4 calcium, ACh EC80 antagonism; hits give low values | calcium response (max-min fluorescence) at 10 µM | hit rate 43% among 1,700;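 active = calcium response below the same-plate mean of wells given acetylcholine alone at its 80%-effect dose, minus 3 SD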
mGluR4 antag = mGluR4 (human) activity, M1 antagonist secondary assay; shares compounds with M1 antag; fluorescence response (max-min) at 10 µM; CHO-mGluR4 calcium flux, Fluo-4 fluorescence, glutamate EC80; hits give low values; hit rate 0.9% among 1,700; AID 678;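 active = fluorescence response below the plate's average for near-maximal glutamate wells, less 3 SD of those wells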;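 also: raw unnormalized fluorescence span taken in the window right after glutamate addition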
Each line names hits and unclear results; the compound was inactive in the other large screens (follow-up assays come after a bar, where shown). An excerpt weighted towards active compounds, which were near 9.7% of everything screened.

CCOC(=O)c1[nH]c2ccc(OC)cc2c1NC(=O)CCN1CCCC(C)C1 (stereo not given)	M1 antag -3.6, Fluor 339 460 2.2 | M1 antag confirm 370 | mGluR4 antag inactive
Nc1cc(Cl)ccc1N1CCOCC1	none
COc1ccc(S(=O)(=O)N(C)CC(=O)N2CCN(C)CC2)cc1C	M1 antag -1.9 | M1 antag confirm inactive | mGluR4 antag inactive
N#CC1=C(N)N2C(=C(C#N)C13CCN(Cc1ccccc1)CC3)Nc1ccccc12	M1 antag -3.4 | M1 antag confirm 405 | mGluR4 antag inactive
CC(=O)c1ccc(N2CCN(C(=O)c3cc([N+](=O)[O-])ccc3F)CC2)c(F)c1	none (no result: M1 antag, M1 agonist, Fluor 339 460, A340 absorber, WNV NS2B-NS3 inh)
Cc1c(N=C/C=C/c2ccccc2)c(=O)n(-c2ccccc2)n1C	M1 antag -11 | M1 antag confirm 24 | mGluR4 antag inactive
CCCCCOC(=O)C1=C(C)NC2=C(C(=O)CCC2)C1c1cc(OC)c(OC)cc1Br (stereo not given)	none (no result: M1 antag, M1 agonist, Fluor 339 460, A340 absorber, WNV NS2B-NS3 inh)
Cn1c(=O)c2c(nc(NCCO)n2CCc2ccccc2)n(C)c1=O	none
Cc1ccccc1NC(=O)CSc1nc(N)c(C#N)c(-c2cccs2)c1C#N	none
COc1ccc(Oc2coc3c(CN(C)C)c(O)ccc3c2=O)cc1	M1 antag -3.7, Fluor 339 460 2.3 (no result: BAP1 inh) | M1 antag confirm 445 | mGluR4 antag inactive
COc1cc(Br)cc(CN2CCN(C/C=C/c3ccccc3)CC2)c1O	M1 antag -16 | M1 antag confirm 47.7 | mGluR4 antag inactive
COc1ccccc1-n1c(C)nnc1SCC(=O)Nc1cccc(C(C)=O)c1	M1 antag -2.68 | M1 antag confirm inactive | mGluR4 antag inactive
C=CCOC(=O)C1=C(C)NC(=O)NC1c1ccccc1Br (stereo not given)	none (no result: M1 antag, M1 agonist, Fluor 339 460, A340 absorber, WNV NS2B-NS3 inh)
CC1(C)Cc2c(C#N)c(N3CCN(C(=O)c4ccco4)CC3)nc(-c3ccco3)c2CS1	none (not shown: BAP1 inh)
CC12CN3CC(C)(CN(C1)C3c1ccc(Br)cc1)C2 (stereo not given)	M1 antag -3.7 | M1 antag confirm 387 | mGluR4 antag inactive
CCOC(=O)N1CCN(C(=O)CN(c2ccccc2OC)S(=O)(=O)c2ccc(C)cc2)CC1	M1 antag -2.6 | M1 antag confirm inactive | mGluR4 antag inactive
O=C1CC(c2ccco2)CC(O)=C1C=NCC1CCNCC1 (stereo not given)	M1 antag -3.8 | M1 antag confirm 462 | mGluR4 antag inactive
CC1CCCN(CCCNC(=O)c2coc3nc4ccccc4nc23)C1 (stereo not given)	M1 antag -1.8, Fluor 339 460 4.9 | M1 antag confirm 365 | mGluR4 antag inactive
O=C(Nc1ccc(Br)cc1)c1nc[nH]c1C(=O)O	none (no result: M1 antag, M1 agonist, Fluor 339 460, A340 absorber, WNV NS2B-NS3 inh)
Cc1ccccc1OCC(=O)Nc1ccc2c(c1)oc1ccccc12	none (no result: M1 antag, M1 agonist, Fluor 339 460, A340 absorber, WNV NS2B-NS3 inh)
COc1ccc(N2C(=O)CC(N3CCN(C4CCc5ccccc5C4)CC3)C2=O)cc1 (stereo not given)	M1 antag -2.25 | M1 antag confirm inactive | mGluR4 antag inactive
CNc1nc(N)c(C(=O)C(C)(C)C)s1	M1 antag -1.8 | M1 antag confirm inactive | mGluR4 antag inactive
COc1ccc2c(c1)sc1nc(-c3cc4ccccc4oc3=O)cn12	none (no result: M1 antag, M1 agonist, Fluor 339 460, A340 absorber, WNV NS2B-NS3 inh)
CCN(CC)S(=O)(=O)c1cc(C(=O)Nc2nnc(-c3ccccc3)s2)ccc1C	none (no result: M1 antag, M1 agonist, Fluor 339 460, A340 absorber, WNV NS2B-NS3 inh)
CCOc1ccc(S(=O)(=O)Nc2cc(Cl)ccc2O)cc1	M1 antag -3.06 | M1 antag confirm 457 | mGluR4 antag inactive
Clc1cccc(-c2nnc(-c3ccccc3)o2)c1	M1 antag -1.7 | M1 antag confirm inactive | mGluR4 antag inactive
Clc1ccc2c(N3CCCC3)ccnc2c1	M1 antag -3.02 (not shown: BAP1 inh) | M1 antag confirm inactive | mGluR4 antag inactive
COc1cccc(-n2c(SC)nnc2-c2cnccn2)c1	M1 antag -3 | M1 antag confirm inactive | mGluR4 antag inactive
Cn1c(SC2C(=O)CC(C)(C)CC2=O)nnc1-c1ccco1	M1 antag -12 | M1 antag confirm inactive | mGluR4 antag inactive
COc1ccc(Oc2c(C)oc3c(CN(C)C)c(O)ccc3c2=O)cc1	M1 antag -7.5, Fluor 339 460 3.9 (not shown: BAP1 inh) | M1 antag confirm 371 | mGluR4 antag inactive
CC(CCOC(=O)CN1CCCCC1)CCc1ccccc1 (stereo not given)	none (no result: M1 antag, M1 agonist, Fluor 339 460, A340 absorber, WNV NS2B-NS3 inh)
Cc1cccn2c(=O)c3cc(C#N)c(=N)n(Cc4cccnc4)c3nc12	none
Cc1ccc2cc(C(c3nnnn3C3CCCC3)N(Cc3ccccc3)Cc3ccco3)c(=O)[nH]c2c1 (stereo not given)	none
CN1/C(=C\C(=O)c2ccco2)c2ccccc2CC1(C)C	M1 antag -2.9 | M1 antag confirm inactive | mGluR4 antag inactive
CC(C1CC1)N(C(=O)c1ccccc1O)c1ccccc1 (stereo not given)	M1 antag -3.6 | M1 antag confirm inactive | mGluR4 antag inactive
Cc1ccc2c(CC(=O)OCn3nnc4ccccc4c3=O)coc2c1	M1 antag -4.9 | M1 antag confirm 323 | mGluR4 antag inactive
CCCN(CCO)Cc1cccc(Cl)c1	M1 antag -2.6 | M1 antag confirm inactive | mGluR4 antag inactive
O=C(NCCCN1CCCC1)c1ccc(CS(=O)(=O)c2ccc(Br)cc2)o1	none
CC1CCN(CCNC(=O)c2ccc(NC(=O)C3CCCO3)cc2)CC1 (stereo not given)	none (no result: BAP1 inh)
COCCn1c(Sc2nc(C)cs2)nc2c1c(=O)[nH]c(=O)n2C	M1 antag -4.1 | M1 antag confirm inactive | mGluR4 antag inactive
CC1CCN(CCCNC(=O)c2n[nH]c(=O)c3ccccc23)CC1	none
COc1ccc(O)c(CN2CCN(C/C=C/c3ccccc3)CC2)c1	M1 antag -10.6 | M1 antag confirm 454 | mGluR4 antag inactive
CN1/C(=C\C(=O)c2ccco2)C(C)(C)c2ccccc21	none
COc1cc(C=Nc2ccc(S(=O)(=O)Nc3ccccn3)cc2)ccc1OCc1ccccc1	none (no result: M1 antag, M1 agonist, Fluor 339 460, A340 absorber, WNV NS2B-NS3 inh)
CC(=O)CC1OC(=O)C(Br)=C1NCc1ccccc1 (stereo not given)	M1 antag -2.3 | M1 antag confirm inactive | mGluR4 antag inactive
COc1ccc(NC(=O)c2ccccc2NC(=O)CN2C(=O)c3ccccc3C2=O)cc1	none (no result: M1 antag, M1 agonist, Fluor 339 460, A340 absorber, WNV NS2B-NS3 inh)
CC1Cc2ccccc2N1CC(=O)NC(=O)NCc1ccco1 (stereo not given)	M1 antag -4.1 | M1 antag confirm inactive | mGluR4 antag inactive
CCOC(=O)c1ccc2ncc(C(=O)OCC)c(NCCCN3CCOCC3)c2c1	M1 antag -4.62 | M1 antag confirm 405 | mGluR4 antag inactive
CCC(C)N(CCNC(=O)CC1Oc2ccc(C)cc2NC1=O)C1CCCCC1 (stereo not given)	M1 antag -8.78 | M1 antag confirm 20.7 | mGluR4 antag inactive
